Results: PubChem BioAssay
Activity calls are given as the source filed them. Rule as the data show it, unless noted: active = inhibition above about 33%; inactive = the rest.

What was measured:
[1] = target: Nuclear receptor coactivator 3 (Homo sapiens) (UniProt Q9Y6Q9); experiment: NCOA3 GAL4-fusion reporter inhibition – cell-based, luminescence, quadruplicate, confirmation (AID 588792;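 active = mean inhibition over 43.08%, the solvent-only control mean plus 3 SD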;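 also: 0% = DMSO treated cells and 100% = gossypol at 36 µM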); details: HEK293 GAL4-SRC3 luciferase reporter, at 3.6 µM, active compounds read high
Nuclear receptor coactivator 3 (Homo sapiens), sequence (Q9Y6Q9 whole entry, looked up, the tested form may be a part): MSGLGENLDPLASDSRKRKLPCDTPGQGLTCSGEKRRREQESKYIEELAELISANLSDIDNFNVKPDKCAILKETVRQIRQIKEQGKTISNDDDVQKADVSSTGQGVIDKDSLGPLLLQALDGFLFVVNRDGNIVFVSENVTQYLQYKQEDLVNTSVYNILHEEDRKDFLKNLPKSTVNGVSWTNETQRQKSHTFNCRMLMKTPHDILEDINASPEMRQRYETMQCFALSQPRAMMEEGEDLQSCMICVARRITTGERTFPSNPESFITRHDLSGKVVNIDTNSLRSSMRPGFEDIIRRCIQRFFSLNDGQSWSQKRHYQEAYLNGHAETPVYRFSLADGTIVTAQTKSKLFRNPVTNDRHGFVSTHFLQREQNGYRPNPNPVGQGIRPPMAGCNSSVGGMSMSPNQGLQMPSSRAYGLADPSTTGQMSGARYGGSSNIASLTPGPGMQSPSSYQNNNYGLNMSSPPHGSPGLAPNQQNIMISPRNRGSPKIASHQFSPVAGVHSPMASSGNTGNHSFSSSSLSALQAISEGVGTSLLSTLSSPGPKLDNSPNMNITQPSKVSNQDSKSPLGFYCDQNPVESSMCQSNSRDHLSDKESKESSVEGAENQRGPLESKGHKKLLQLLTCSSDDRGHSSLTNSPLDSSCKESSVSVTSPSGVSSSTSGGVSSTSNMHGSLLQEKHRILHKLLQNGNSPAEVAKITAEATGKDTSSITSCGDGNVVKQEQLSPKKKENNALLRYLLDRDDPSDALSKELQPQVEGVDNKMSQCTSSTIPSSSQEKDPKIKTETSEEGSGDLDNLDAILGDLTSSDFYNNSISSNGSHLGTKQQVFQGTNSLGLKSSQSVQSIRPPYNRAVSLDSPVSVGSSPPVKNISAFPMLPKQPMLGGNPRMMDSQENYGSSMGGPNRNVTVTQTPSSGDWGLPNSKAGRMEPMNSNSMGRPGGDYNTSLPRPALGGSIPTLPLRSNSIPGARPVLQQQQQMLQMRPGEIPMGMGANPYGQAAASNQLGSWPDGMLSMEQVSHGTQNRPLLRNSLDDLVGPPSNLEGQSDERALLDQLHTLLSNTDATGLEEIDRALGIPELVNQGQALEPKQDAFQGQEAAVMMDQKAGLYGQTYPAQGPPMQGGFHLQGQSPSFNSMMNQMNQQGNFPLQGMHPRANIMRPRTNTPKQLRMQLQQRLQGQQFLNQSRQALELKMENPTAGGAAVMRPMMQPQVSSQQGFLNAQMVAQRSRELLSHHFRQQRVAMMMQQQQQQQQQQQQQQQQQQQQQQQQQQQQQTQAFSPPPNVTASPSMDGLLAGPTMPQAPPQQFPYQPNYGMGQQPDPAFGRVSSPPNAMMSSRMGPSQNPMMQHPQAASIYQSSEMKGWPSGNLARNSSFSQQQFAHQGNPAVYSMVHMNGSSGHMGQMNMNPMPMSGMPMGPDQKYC

[2] = tested on: transactivating tegument protein VP16 (Human herpesvirus 1), Gal4-VP16 luciferase reporter; experiment: repression of VP16-driven luciferase reporter – cell-based, luminescence, high throughput, counter-screen for SRC3 inhibitor project (AID 588794; in the data active = inhibition above about 30%); details: mammalian cells, at 3.6 µM, active compounds read high
[3] = target: Nuclear receptor coactivator 1 (Homo sapiens) (UniProt Q15788); experiment: NCOA1 GAL4-fusion reporter inhibition – cell-based, luminescence, quadruplicate, confirmation (AID 588820;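 active = mean inhibition above 46.68%, the untreated control wells mean plus 3 SD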;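 also: 0% = DMSO wells and 100% = gossypol 36 µM treated wells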); details: HEK293 GAL4-SRC1 luciferase reporter, at 3.6 µM, active compounds read high
Nuclear receptor coactivator 1 (Homo sapiens), sequence (Q15788 whole entry, looked up, the tested form may be a part): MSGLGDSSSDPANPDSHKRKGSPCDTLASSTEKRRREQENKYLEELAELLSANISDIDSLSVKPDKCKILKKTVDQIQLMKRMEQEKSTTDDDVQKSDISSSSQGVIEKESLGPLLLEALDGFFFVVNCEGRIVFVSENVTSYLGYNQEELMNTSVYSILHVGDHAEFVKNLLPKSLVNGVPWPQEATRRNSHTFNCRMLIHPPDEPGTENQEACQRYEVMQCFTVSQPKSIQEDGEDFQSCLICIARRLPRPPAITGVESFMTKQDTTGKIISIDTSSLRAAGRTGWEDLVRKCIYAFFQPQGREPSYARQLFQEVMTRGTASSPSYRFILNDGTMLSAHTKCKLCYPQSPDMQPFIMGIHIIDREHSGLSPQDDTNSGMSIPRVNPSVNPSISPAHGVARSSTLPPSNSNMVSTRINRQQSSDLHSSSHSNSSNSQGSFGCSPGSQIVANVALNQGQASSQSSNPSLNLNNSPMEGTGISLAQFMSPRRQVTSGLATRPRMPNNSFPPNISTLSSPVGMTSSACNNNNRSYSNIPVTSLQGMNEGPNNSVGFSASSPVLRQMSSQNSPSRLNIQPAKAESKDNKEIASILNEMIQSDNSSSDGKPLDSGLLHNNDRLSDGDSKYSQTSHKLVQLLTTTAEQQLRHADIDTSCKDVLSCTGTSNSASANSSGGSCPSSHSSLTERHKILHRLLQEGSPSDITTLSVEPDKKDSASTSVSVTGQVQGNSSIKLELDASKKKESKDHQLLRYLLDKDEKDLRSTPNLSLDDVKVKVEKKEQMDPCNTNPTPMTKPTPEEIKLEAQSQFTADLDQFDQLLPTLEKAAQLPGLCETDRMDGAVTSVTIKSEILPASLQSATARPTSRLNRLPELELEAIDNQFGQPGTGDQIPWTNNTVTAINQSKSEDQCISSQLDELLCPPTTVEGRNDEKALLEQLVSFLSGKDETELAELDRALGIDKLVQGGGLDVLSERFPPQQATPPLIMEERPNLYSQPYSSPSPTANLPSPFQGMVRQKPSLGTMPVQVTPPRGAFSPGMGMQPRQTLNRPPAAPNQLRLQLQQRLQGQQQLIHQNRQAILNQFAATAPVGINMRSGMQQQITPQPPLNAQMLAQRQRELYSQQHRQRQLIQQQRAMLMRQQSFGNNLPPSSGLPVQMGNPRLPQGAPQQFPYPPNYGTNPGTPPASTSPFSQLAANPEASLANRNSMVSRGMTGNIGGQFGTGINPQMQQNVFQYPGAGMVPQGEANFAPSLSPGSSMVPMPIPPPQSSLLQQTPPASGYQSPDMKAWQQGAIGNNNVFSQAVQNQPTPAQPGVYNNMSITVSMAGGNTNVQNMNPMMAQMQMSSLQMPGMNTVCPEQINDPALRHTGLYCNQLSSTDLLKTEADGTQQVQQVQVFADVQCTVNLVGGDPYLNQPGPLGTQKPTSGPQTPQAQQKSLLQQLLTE

[4] = repression of VP16-driven luciferase reporter – cell-based, luminescence, high throughput, counter-screen for SRC1 inhibitor project (AID 588824; in the data active = inhibition above about 25%); details: cell-based VP16 transactivation luciferase luminescence; at 3.6 µM; active compounds read high
[5] = StAR promoter reporter inhibitors, counter-screen for LRH-1 inverse agonist project, cell-based, luminescence, high throughput (AID 651611; in the data active = inhibition above about 28%); details: StAR promoter luciferase reporter counterscreen, at 3.6 µM, active compounds read high
[6] = target: Nuclear receptor subfamily 5 group A member 2 (Homo sapiens) (UniProt O00482); experiment: NR5A2 activity suppression in reporter cells – cell-based, luminescence, confirmation (AID 651613; in the data active = inhibition above about 42%;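 also: HEK293T cells co-transfected with LRH-1 and StAR promoter luciferase reporter; 0% = vehicle wells and 100% = parental cells lacking receptor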); details: cell-based LRH-1 luciferase reporter, inverse agonism; at 3.6 µM; active compounds read high
[7] = target: Steroidogenic factor 1 (Homo sapiens) (UniProt Q13285); experiment: inverse agonism at SF1 nuclear receptor – cell-based, luminescence, high throughput, counter-screen for LRH-1 inverse agonist project (AID 651614; in the data active = inhibition above about 44%;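 also: cells cotransfected with StAR promoter reporter and SF1 expression vector; 0% = vehicle on cells with receptor and 100% = vehicle on cells lacking receptor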); details: cell-based SF1 luciferase reporter, at 3.6 µM, active compounds read high
Steroidogenic factor 1 (Homo sapiens), sequence (Q13285 whole entry, looked up, the tested form may be a part): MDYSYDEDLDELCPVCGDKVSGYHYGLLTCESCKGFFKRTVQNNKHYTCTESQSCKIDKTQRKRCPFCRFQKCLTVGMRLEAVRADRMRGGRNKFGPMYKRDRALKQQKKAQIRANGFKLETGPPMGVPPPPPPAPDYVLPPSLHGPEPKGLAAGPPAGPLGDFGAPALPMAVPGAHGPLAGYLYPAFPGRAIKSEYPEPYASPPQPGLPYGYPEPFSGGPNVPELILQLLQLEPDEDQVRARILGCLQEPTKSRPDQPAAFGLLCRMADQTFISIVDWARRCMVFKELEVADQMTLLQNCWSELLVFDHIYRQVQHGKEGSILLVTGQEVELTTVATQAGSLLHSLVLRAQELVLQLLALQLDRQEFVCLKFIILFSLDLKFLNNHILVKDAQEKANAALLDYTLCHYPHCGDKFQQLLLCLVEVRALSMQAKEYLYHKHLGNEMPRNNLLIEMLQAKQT

[8] = compounds suppressing VP16-driven luciferase signal – cell-based, luminescence, high throughput, counter-screen for LRH-1 inverse agonist project (AID 651615); details: Gal4-VP16 luciferase reporter cells, at 3.6 µM, active compounds read high
[9] = tested on: transactivating tegument protein VP16 (Human herpesvirus 1); experiment: compounds suppressing VP16-driven luciferase signal – cell-based, luminescence, single concentration, counter-screen for SRC2 inhibitor project (AID 652007; in the data active = inhibition above about 36%); details: cell-based VP16 transactivation luciferase reporter, at 8.9 µM, active compounds read high
[10] = target: Nuclear receptor coactivator 2 (Homo sapiens) (UniProt Q15596); experiment: inhibition of GAL4-SRC2 driven luciferase expression – cell-based, luminescence, HEK293, triplicate, confirmation (AID 652008;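 active = mean inhibition above 46.5%, the solvent-only control mean plus 3 SD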;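 also: 0% = DMSO-treated cells and 100% = Gossypol at 36 µM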); details: HEK293 GAL4-SRC2 luciferase reporter, at 8.9 µM, active compounds read high
Nuclear receptor coactivator 2 (Homo sapiens), sequence (Q15596 whole entry, looked up, the tested form may be a part): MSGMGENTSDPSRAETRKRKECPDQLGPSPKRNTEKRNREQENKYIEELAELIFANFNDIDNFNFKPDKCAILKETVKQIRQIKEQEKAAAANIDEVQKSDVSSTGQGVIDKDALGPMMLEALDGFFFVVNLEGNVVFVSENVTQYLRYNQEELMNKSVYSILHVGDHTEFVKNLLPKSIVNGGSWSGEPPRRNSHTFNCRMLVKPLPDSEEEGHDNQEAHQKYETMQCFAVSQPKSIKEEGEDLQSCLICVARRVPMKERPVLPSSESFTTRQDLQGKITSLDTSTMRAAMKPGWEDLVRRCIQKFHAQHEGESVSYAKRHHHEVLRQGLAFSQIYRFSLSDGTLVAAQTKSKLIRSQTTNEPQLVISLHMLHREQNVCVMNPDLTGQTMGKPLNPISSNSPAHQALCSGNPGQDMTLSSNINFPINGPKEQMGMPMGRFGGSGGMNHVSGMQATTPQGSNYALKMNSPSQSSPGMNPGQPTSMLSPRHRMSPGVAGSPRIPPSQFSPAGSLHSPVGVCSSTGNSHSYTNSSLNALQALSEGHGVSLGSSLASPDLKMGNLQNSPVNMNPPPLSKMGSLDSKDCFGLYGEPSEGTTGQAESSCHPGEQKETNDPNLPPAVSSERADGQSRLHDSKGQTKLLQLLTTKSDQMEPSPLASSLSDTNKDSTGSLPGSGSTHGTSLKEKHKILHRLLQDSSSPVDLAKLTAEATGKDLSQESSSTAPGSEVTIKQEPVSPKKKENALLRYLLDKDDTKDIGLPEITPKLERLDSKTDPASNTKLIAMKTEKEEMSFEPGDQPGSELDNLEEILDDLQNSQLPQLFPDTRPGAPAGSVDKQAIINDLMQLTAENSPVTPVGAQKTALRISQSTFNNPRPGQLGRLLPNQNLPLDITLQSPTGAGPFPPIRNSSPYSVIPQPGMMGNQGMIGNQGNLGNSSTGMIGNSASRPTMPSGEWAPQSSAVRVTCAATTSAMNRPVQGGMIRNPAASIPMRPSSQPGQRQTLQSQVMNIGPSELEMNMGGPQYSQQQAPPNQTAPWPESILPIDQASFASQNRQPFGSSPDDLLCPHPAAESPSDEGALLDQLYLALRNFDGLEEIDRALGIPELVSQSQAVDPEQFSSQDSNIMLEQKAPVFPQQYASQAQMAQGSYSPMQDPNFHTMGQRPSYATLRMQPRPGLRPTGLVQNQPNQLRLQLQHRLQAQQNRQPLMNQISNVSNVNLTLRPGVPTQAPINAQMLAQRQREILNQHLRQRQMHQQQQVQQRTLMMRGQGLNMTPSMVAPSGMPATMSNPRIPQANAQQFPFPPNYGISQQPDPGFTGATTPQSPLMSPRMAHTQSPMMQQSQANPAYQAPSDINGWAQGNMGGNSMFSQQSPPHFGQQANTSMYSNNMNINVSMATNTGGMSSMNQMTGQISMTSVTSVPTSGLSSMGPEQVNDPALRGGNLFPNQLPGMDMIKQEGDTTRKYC

Measured: inhibition

C[C@]12CC[C@H](O)C[C@H]1CC[C@@H]1[C@@H]2CC[C@]2(C)[C@@H](C3=CC(=O)OC3)CC[C@]12O
active: [1] 95.3% | [2] 82.7% | [3] 58.7% | [4] 80.1% | [5] 95.7% | [6] 110% | [7] 97.4% | [8] 87% | [9] 56%
inactive: [10] 30.2%

NC(=S)c1cn(C2OC(CO)C(O)C2O)c2ncnc(N)c12 (stereo unspecified)
active: [1] 97.4% | [2] 95.9% | [3] 89.7% | [4] 96.2% | [5] 93.2% | [6] 109% | [7] 98% | [8] 97.9% | [9] 69.4% | [10] 71.6%

COc1ccc(-n2nnnc2C(c2cc3ccccc3o2)N2CCC(n3c(=O)[nH]c4ccccc43)CC2)cc1 (stereo unspecified)
active: [5] 39.6% | [7] 45.7% | [8] 35.3% | [9] 49.7%
inactive: [1] -5.69% | [2] 5.58% | [3] 0.21% | [4] 6.66% | [6] 36.4% | [10] 22.9%

CC1C(OC(=O)CCC(=O)NC(C)(C)CO)O[C@H]2OC3(C)CC[C@H]4[C@H](C)CCC1C24OO3 (stereo partly specified)
active: [1] 55.9% | [2] 79.9% | [3] 51.9% | [4] 81.2% | [5] 76.2% | [6] 101% | [7] 91% | [8] 84%

CCC(C)C(NC(=O)CCCNC(=O)CCC(=O)OC1O[C@H]2OC3(C)CC[C@H]4[C@H](C)CCC(C1C)C24OO3)C(=O)O (stereo partly specified)
inactive: [3] 45%
active: [1] 52.4% | [2] 77.5% | [4] 76.4% | [5] 71.9% | [6] 101% | [7] 89.8% | [8] 82.9%
